Source: PubChem BioAssay (National Center for Advancing Translational Sciences (NCATS))
Pf growth 96h: P. falciparum growth inhibition at 96 hours. P. falciparum luciferase reporter growth, 96 h. Potency, µM (titrated, usually from 28.7 µM), inactives show at the top dose activity change, negative = inhibition, usual class: inhibitors. 6.9% of 320,000 active; note: % is set by controls: 0 for no effect and ±100 for the full control effect
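Two parasite generations (96 h, 37 C, 5% CO2) of compound exposure in infected erythrocytes (0.05% parasitemia, 2% hematocrit). Luciferase-reporter P. falciparum; decreased luminescence indicates inhibited growth, aimed at apicoplast-acting delayed death.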
NS1 function inh: influenza NS1 inhibition | 0.4% of 270,000 active | Potency, µM (highest dose often 46.1 µM), for the others: at the top dose activity, positive = more growth; calls by dose curve; note: actives are rising curves; nearly all actives have a fitted effect of over 50% in size
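A cell-based growth assay was used: compounds that relieve NS1-induced slow growth of budding yeast raise OD600. Assay medium was yeast nitrogen base with ammonium sulphate and -URA supplement, pH 6.0, with 2% galactose.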
Sm TGR block: inhibitors of Schistosoma mansoni thioredoxin glutathione reductase | purified TGR, DTNB reduction, TNB absorbance 405 nm | Potency, µM (doses to about 114 µM), without a hit: at the top dose activity change, negative = inhibition, actives largely listed as inhibitors | Q962Y6 | 3% of 360,000 active; note: % is set by controls: 0 for no effect and ±100 for the full control effect; nearly all actives have a fitted effect of over 60% in size
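First, TGR (20 nM dispensed) and NADPH were mixed with compound. Second, a 15 min room-temperature incubation followed. Third, further NADPH and then DTNB were added to start the reaction. Finally, TNB absorbance was monitored kinetically.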
Pf growth 48h: inhibits P. falciparum growth in the first generation, 48 h | Potency, µM (top dose mostly 28.7 µM), for the others: at the top dose activity change, negative = inhibition, actives largely listed as inhibitors | AID 504832 | P. falciparum luciferase growth in erythrocytes, 48 h | 5.9% of 310,000 active; note: % is set by controls: 0 for no effect and ±100 for the full control effect
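Luciferase-expressing parasites in RBCs, 2% Hct / 0.1% parasitemia final; RPMI 1640 + 0.5% Albumax; 37 C, 5% CO2, one generation; luminescence read-out, lower signal = inhibition.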
AMA1 RON2 block: inhibitors of Plasmodium falciparum AMA1-RON2 interaction. AlphaScreen AMA1-biotinylated RON2 peptide binding. Potency, µM (series often up to 58.2 µM), inactives show at the highest dose activity change, negative = inhibition, hits mostly inhibitors. 0.2% of 360,000 active;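 note: 0% = vehicle wells and -100% = peptide control; nearly all actives have a fitted effect of over 45% in size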
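AMA1 (3D7) with his tag at 25 nM final met compounds first, then biotinylated RON2 peptide at 25 nM; detection used donor plus acceptor beads, 10 µg/mL apiece, read by AlphaScreen after 30 min at room temperature.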
The depositor's hits bear a star; ? = inconclusive; . = no result given; [ ] = another dose, or the depositor's remark. This is a sample that favours compounds with a hit; in the whole collection about 11% have one here. Unless noted, calls come from the whole dose curve; as a rule, active = well fitted curve in the direction sought with a large enough effect; inconclusive = small, poorly fitted or top-dose-only effect, or another doubt; inactive = no such curve, though single readings can be large; an effect the other way counts as inactive or inconclusive. Potency is the fitted concentration of half-maximal effect.

SMILES | Pf growth 96h | NS1 function inh | Sm TGR block | Pf growth 48h | AMA1 RON2 block
Cc1ccc2oc3c(c(=O)c2c1)C(c1ccc(F)cc1)N(CCCN1CCOCC1)C3=O (stereo not given) | ? | 7% | 32µM* | . | .
Cc1ccc(S(=O)(=O)N(CC(O)CN2CCOCC2)c2cccc([N+](=O)[O-])c2)cc1 (stereo not given) | -1% | -4% | 7% | -3% | 5%
CSc1ccc(C2(O)Cc3cccc[n+]3C2c2ccccc2)cc1 (stereo not given) | ? | 1% | 5% | ? | -4%
Cc1ccc(NC(=O)CCCN2C(=O)COc3ccc(C)cc32)c(Cl)c1 | . | . | -16% | . | .
Cc1cc(NC(=O)Cn2nnc3sc4c(c3c2=O)CCCC4)no1 | 23% | -4% | -25% | 1% | -1%
CSc1cc(-c2ccncc2)nc(-c2ccc(Cl)cc2)c1 | 15µM* | -1% | 3% | . | 18%
O=C1C=C(CCc2ccccc2)CCC1 | . | . | . | . | 14%
CCOC(=O)c1cc(NCc2cccs2)ccc1N1CCOCC1 | 1.5µM* | -2% | -11% | -10% | 1%
Cc1cc(NC(=O)Cn2nnc3sc4c(c3c2=O)CCC(C(C)(C)C)C4)no1 (stereo not given) | 4% | -35% | 6% | 10µM* | -2%
CCSc1nc2sc3c(c2c(=O)n1-c1ccc(OC)cc1)CCN(C)C3 | ? | -3% | 5% | ? | -7%
COc1ccc(OC)c(NC(=O)c2cc(-c3cc(C)cc(C)c3O)n[nH]2)c1 | 9.3µM* | -2% | 1% | . | 56%
COc1ccccc1CN(C)C(=O)CSc1nnc(C2CC2)n1C1CC1 | ? | . | 4% | -10% | -4%
CCOC(=O)C1=C(C)NC(C)=C(C(=O)OCC)C1c1cn(-c2ccccc2)nc1-c1ccco1 | . | -1% | -24% | 4.7µM* | -4%
Cc1[nH]c2ccc(OC(F)(F)F)cc2c1CCNCc1ccc(Cl)cc1 | ? | -6% | -16% | ? | -28%
Cn1c(-c2ccc3ccccc3n2)[n+](C)c2ccccc21 | 0.93µM* | 0% | 89% | ? | -13%
CC1=C(n2nnc([N+](=O)[O-])n2)C(c2cccnc2)C(C#N)=C(N)O1 (stereo not given) | ? | 7% | ? | 13µM* | 0%
CCC(NC(=O)c1ccccc1NC(=O)c1ccc(OC)cc1)C(=O)N1CCCC1 (stereo not given) | -12% | -8% | -4% | 44% | -8%
Cc1ccc(S(=O)(=O)N2CCCC2CNC(=O)c2ccccc2)cc1 (stereo not given) | ? | . | -2% | ? | -11%
Cc1nn(Cc2ccccc2)c(Cl)c1/C=C/C(=O)OC(C)C(=O)N1CCCC1 (stereo not given) | 3.7µM* | . | 5% | 1.7µM* | -6%
COc1cc(NC(=O)C(=O)Nc2ccc3nc4n(c(=O)c3c2)CCCCC4)cc(OC)c1OC | 0% | 6% | 10% | 7% | 2%
O=C1CCCN1C(=O)CSc1nnnn1-c1ccccc1 | -24% | . | -2% | -24% | 15%
CCCCn1c(-c2ccc(C(C)(C)C)cc2)nc2cc3[nH]c(=O)c(C(C)C)nc3cc21 | 4.7µM* | 30% | -16% | ? | 45%
CC(C)CN(C(=O)COC(=O)c1c(Cl)ccc(Cl)c1Cl)C1CCS(=O)(=O)C1 (stereo not given) | 12µM* | . | -11% | ? | -10%
NNC(=O)c1nn(-c2ccc(Cl)cc2)cc1O | ? | 11% | 12% | 9.3µM* | 73%
CC(C)[C@H](NS(=O)(=O)c1ccccc1F)C(=O)NC1CCCCC1 | . | . | . | . | 3%
SMILES | Pf growth 96h | NS1 function inh | Sm TGR block | Pf growth 48h | AMA1 RON2 block
O=C(NC(=S)Nc1ccccc1Cl)C1CC1 | ? | -8% | 45µM* | 4% | -10%
CCCN(CC1CCCO1)C(=O)CCc1nnc(CCc2ccc(OC)cc2)o1 (stereo not given) | 6% | -17% | 0% | -2% | 4%
CCOC(=O)C1(C)CCN1C(=O)c1ccc(OC)c(C(F)(F)F)c1 (stereo not given) | . | . | . | . | -1%
COc1cc2[nH]c(=O)n(Cc3ccc(C(=O)N4CCN(c5cc(Cl)ccc5C)CC4)cc3)c(=O)c2cc1OC | . | . | -20% | . | .
N#Cc1ccccc1S(=O)(=O)N1CCN(c2nc(-c3cccnc3)nc3ccccc23)CC1 | 4.7µM* | . | -6% | 9.3µM* | 13%
O=C(O)C[C@H]1OCC=C2C[N@@+]3([O-])CC[C@]45c6ccccc6N[C@@H]4[C@@H]1[C@H]2C[C@H]53 | . | 0% | . | . | .
COc1ccc2[nH]c(=O)c(CN(Cc3nnnn3Cc3ccco3)C3CCCCC3)cc2c1 | 5.2µM* | ? | 56µM* | ? | ?
COc1ccc2c(c1)c(/C=N/Nc1nc3ccccc3[nH]1)c(C)n2C | 1.7µM* | 0% | 4% | 1.5µM* | -2%
COc1ccccc1/C=C(\NC(=O)c1ccc(OC)c(OC)c1)C(=O)Nc1cccc([N+](=O)[O-])c1 | 0% | ? | 4% | -10% | -1%
Cc1cccc(NC(=S)N(C)C2(c3ccccc3Cl)CCCCC2=O)c1 (stereo not given) | . | 6% | -4% | ? | -8%
CCOC(=O)N1CCC(NC(=O)c2ccc(CO)c(C(=O)NC3CCN(C(=O)OCC)CC3)c2)CC1 | ? | . | ? | ? | -2%
CCCCn1c(N)c(N(CCOC)C(=O)c2cc(-c3ccc(OC)cc3)nc3ccccc23)c(=O)[nH]c1=O | ? | . | 4% | 9.3µM* | 22%
CC1CCN(c2nc3ccc(C(=O)NCc4ccc(Cl)cc4)cc3s2)CC1 | . | . | 2% | . | .
COc1cc(NC(=O)CN(C)CCOc2ccccc2)c(C)cc1[N+](=O)[O-] | ? | -4% | -36% | 12µM* | -1%
Cc1ccc(C(c2nnnn2CS(=O)(=O)c2ccc(C)cc2)N2CCCC2)cc1 (stereo not given) | ? | 7% | -22% | -2% | 1%
CCCSc1ncc(Cl)c(C(=O)N2CCN(c3ccc(OC)cc3)CC2)n1 | . | . | 0% | . | .
CC(=O)NCCc1c[nH]c2ccc(OCC(O)CNC(C)(C)C)cc12 (stereo not given) | 107% | -3% | 10% | 40% | 0%
COc1ccccc1NS(=O)(=O)c1ccc(C)c(NC(=O)C2CCCO2)c1 (stereo not given) | -13% | . | 5% | -15% | -5%
Cc1ccc(N(C)S(=O)(=O)c2nnc(NC(=O)CC(C)C)s2)cc1 | . | . | 10% | . | .
CC(Oc1ccc(C#N)cc1)C(=O)Nc1ccc(-n2cnnn2)cc1 (stereo not given) | 3.3µM* | . | -8% | 4.7µM* | 0%
CCOc1ccc(C(c2c(O)cc(C)n(CCOC)c2=O)N2CCN(c3ccccc3F)CC2)cc1 (stereo not given) | . | . | 10µM* | . | .
CSCCC(NC(=O)c1cccc(S(=O)(=O)N2CCOCC2)c1)C(=O)Nc1cccc(C)c1 (stereo not given) | ? | -5% | 1% | -21% | 1%
OC(c1ccc(F)cc1)C(CN1CCOCC1)c1ccccc1 (stereo not given) | 10µM* | 2% | -2% | 12µM* | 0%
Cc1ccc(OCCN2CCN(CC(O)Cn3c4ccccc4c4ccccc43)CC2)cc1 (stereo not given) | 19% | -35% | -4% | 2.6µM* | .
CCc1ccccc1NC(=O)CSc1ccsc1[N+](=O)[O-] | 2.3µM* | 9% | -33% | -10% | -17%
CC1(CO)COC2(OC1)C(=O)Nc1ccccc12 (stereo not given) | ? | . | -4% | -20% | 5%
